Measurements as given in PubChem BioAssay AID651826 (Vanderbilt Specialized Chemistry Center, 2012).
Calls of active or inactive are those of the source.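 Rule for the calls: active = inhibition above 50% of specific binding or functional response at a panel target; inactive = the rest.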

Experiment: off-target binding across receptor panel, profiling panel, selectivity assay for E-cadherin project, biochemical, Ricerca panel, radioligand binding (AID 651826)
Details: Ricerca radioligand binding/enzyme panel, % inhibition, at 10 µM, stronger effect = higher value

O=C(NCCCNC(=O)c1ccc[nH]c1=O)c1cc(-c2ccccc2)on1
inhibition: 74% (active) | inhibition (measured here: 5-HT1A binding): -4% | inhibition (measured here: GABAA muscimol site binding): 20% | inhibition (measured here: adenosine A1 binding): 71% | inhibition (measured here: cannabinoid CB1 binding): -23% | inhibition (measured here: dopamine D3 binding): 18% | inhibition (measured here: dopamine transporter binding): 31% | inhibition (measured here: hERG channel binding): 13% | inhibition (measured here: mu opioid binding): -5% | inhibition (measured here: muscarinic M1 binding): 9% | inhibition (measured here: norepinephrine transporter binding): 13% | inhibition (measured here: serotonin transporter binding): 10% | inhibition (measured here: sigma1 receptor binding): 47%
